{"source": "PubChem BioAssay (EPA / NIEHS)", "note": "Calls of active or inactive are those of the source. The calls were made as follows: active = hit-call score of the fitted dose curve at least 0.9, where 1 is the maximum; inactive = score below 0.9."}
{"read-out": "Glutamate-cysteine ligase regulatory (GCLM), GCLM (gene 2730)", "experiment": "LTEA_HepaRG_GCLM: Life Technologies and Expression Analysis (LTEA) Assay for Glutamate-cysteine ligase regulatory (GCLM) using HepaRG (AID 2283500)", "details": "mRNA level, 48 h; actives raise or lower the signal", "protocol": "LTEA_HepaRG is a cell based, multiplexed-readout assay that uses HepaRG, a human liver cell line, with measurements taken at 48 hours after chemical dosing on a 96-well plate.LTEA_HepaRG_GCLM is one of 102 assay component(s) measured in the LTEA HepaRG cell culture assay. It is a marker of Cell proliferation, survival, death.Data from the assay component LTEA_HepaRG_GCLM was analyzed into 1 endpoint. This assay endpoint, LTEA_HepaRG_GCLM, was analyzed with bidirectional fitting relative to DMSO as the negative control and baseline of activity. Using a type of inducible reporter, measures of mRNA induction for gain or loss-of-signal activity can be used to understand regulation of transcription factor activity. To generalize the intended target to other relatable targets, this assay endpoint is annotated to the ligase intended target family, where the subfamily is C-N ligase.\nA total of 1060 chemcials from the ToxCast library were tested in eight-point concentration-response experiments. Cell culture and cytotoxicity assays were conducted at Thermo Fisher Scientific's Custom Services facility (Madison, WI). A single lot of human HepaRG cells (Thermo Fisher Scientific, Frederick, MD) was used for the cell culture experiments. 96-well format collagen type I coated plates of human HepaRG cells were prepared using established methods. Briefly, cryopreserved HepaRG cells were thawed, plated at a density of approximately 100,000 cells/well in HepaRG Thaw, Plate, and General Purpose media (HPRG770, Thermo Fisher Scientific), and incubated for 48 hours. 0.5% DMSO was selected as vehicle control to balance the requisite need of DMSO in HepaRG cultures to maintain differentiation (for example, baseline metabolism, proportions of hepatocytes vs. cholangiocytes), while enabling further hepatic receptor pathway activation (for example, PXR and CAR) in response to chemical exposure. 48 hours after plating, the culture medium was replaced with HepaRG Serum-Free Incudtion Media. Cells were exposed to each test chemical in duplicate and maintained in CO2 incubators for another 48 hours. Chemical plates were thawed to room temperature and 200x concentrations of treatment groups were prepared. 8-point conentration-reponse curves were made with the highest exposure at 100 uM, followed by half-log dilutions, all in 0.5% DMSO. Each test plate contained variouse controls, induction positive controls (1mM phenobarbital), cytotoxicity positive controls ([…] aflatoxin B1), vehicle controls (0.5% DMSO), and total lysis controls (0.5% DMSO). Cell morphology images were taken using an Essen IncuCyte FLR automated microscope, with six 96-well plates imaged in about 24 minutes. Images were captured and exported and JPEG files. Spent culture media was transfered to black-well plates for the LDH assay, and remaining media was sorted at -80 C for later use. Cells were treated with RLT buffer and frozen until shipped for gene expression analysis. Total RNA was isolated from the cell suspension in 75 uL of Buffer RLT (Qiagen, Germantown, MD 20874) by Quintiles/Expression Analysis (Durham, NC) using a custom isolation procedure. Total RNA from each plate well was transferred to a preamplification plate. Fluidigm's 96.96 Dynamic ArrayTM (Fluidigm, Amsterdam, the Netherlands) technology was used for gene expression analyses by quantitative reverse transcription polymerase chain reaction (qRT-PCR, performed by Quintiles/Expression Analysis, Durham, NC)89. Standard TaqManTM Assays (Applied Biosystems/ThermoFisher Scientific, Foster City, CA) were used to assess the expression of 93 genes selected based on their selectivity and sensitivity to important hepatic receptors known to be modulated by environmental chemicals; importance in human hepatocyte functionality; and hepatotoxicity. […]"}
{"smiles": "Clc1cc(Cl)c2c(c1)N=C1CCCCCN1C2", "outcome": "inactive"}
{"smiles": "CC(C)(C)c1csc(-c2cc3cc(OCc4ccccc4CC(=O)O)ccc3o2)n1", "AC50": "85.4 µM (active)"}
{"smiles": "COc1cc(C(=O)NC2CCN(C)CC2)ccc1Nc1ncc2c(n1)N(C1CCCC1)CC(F)(F)C(=O)N2C", "outcome": "inactive"}
{"smiles": "CC(=O)N1CCN(c2ccc(OC[C@H]3CO[C@](Cn4ccnc4)(c4ccc(Cl)cc4Cl)O3)cc2)CC1", "AC50": "88.7 µM (active)"}
{"smiles": "Cc1cc(F)ccc1-c1cc(N2CC[C@@H](O)[C@H]2CO)ncc1N(C)C(=O)C(C)(C)c1cc(C(F)(F)F)cc(C(F)(F)F)c1", "AC50": "46.7 µM (active)"}
{"smiles": "CC1(C)NC(=O)N(c2ccc([N+](=O)[O-])c(C(F)(F)F)c2)C1=O", "AC50": "70.9 µM (active)"}
{"smiles": "CCN(Cc1cccnc1)C(=O)c1cccc(Cl)c1[C@]1(C)C(=O)N(Cc2ccc(OC)cc2OC)c2ccc(Cl)cc21", "AC50": "20.1 µM (active)"}
{"smiles": "CCCCCCCCOC(=O)c1cc(O)c(O)c(O)c1", "outcome": "inactive"}
{"smiles": "OC12N=C(c3ccccc3)SC1Cc1cc(Cl)ccc12", "note": "(stereo not given)", "AC50": "25.1 µM (active)"}
{"smiles": "O=CCCCC=O", "AC50": "0.236 µM (active)"}
{"smiles": "Cc1cccc2ccccc12", "outcome": "inactive"}
{"smiles": "Cc1ncc(CO)c(CO)c1O", "outcome": "inactive"}
{"smiles": "Cc1occc1C(=O)Nc1ccc(C(=O)N2CCC(F)(F)/C(=C\\C(=O)N3CCC(N4CCCCC4)CC3)c3ccccc32)cc1", "outcome": "inactive"}
{"smiles": "CCCCCCCCCCCO", "outcome": "inactive"}
{"smiles": "CC1=CC(=O)/C(=C(/C)O)C(=O)O1", "outcome": "inactive"}
{"smiles": "Cc1cn([C@H]2C[C@H](N=[N+]=[N-])[C@@H](CO)O2)c(=O)[nH]c1=O", "outcome": "inactive"}
{"smiles": "Cc1ccc(C(C)C)cc1", "outcome": "inactive"}
{"smiles": "O=c1c(-c2ccc(O)cc2)coc2cc(O)cc(O)c12", "outcome": "inactive"}
{"smiles": "Oc1ccccc1", "outcome": "inactive"}
{"smiles": "CCCCCCCCOc1ccc(C(=O)c2ccccc2)c(O)c1", "outcome": "inactive"}
{"smiles": "O=C1CCC(C2CCCCC2)CC1", "outcome": "inactive"}
{"smiles": "CCOC(=O)O[C@H](C)OC(=O)c1ccc2c(c1)cc(C(=O)NC1CCN(C(C)C)CC1)n2Cc1cc(-c2ccc(Cl)s2)on1", "outcome": "inactive"}
{"smiles": "CC[C@@H]1C[C@H](N(Cc2cc(C(F)(F)F)cc(C(F)(F)F)c2)C(C)=O)c2cc(C(F)(F)F)ccc2N1C(=O)OC(C)C", "outcome": "inactive"}
{"smiles": "c1ccc2n[nH]nc2c1", "outcome": "inactive"}
{"smiles": "Cc1c2ccccc2c(C)c2c1ccc1ccccc12", "AC50": "50 µM (active)"}
{"smiles": "CCCOC(=O)c1cc(O)c(O)c(O)c1", "outcome": "inactive"}
{"smiles": "O=c1ccc2ccccc2o1", "outcome": "inactive"}
{"smiles": "C[C@]12CC[C@@H]3c4ccc(O)cc4CC[C@H]3[C@@H]1CC[C@H]2O", "outcome": "inactive"}
{"smiles": "O=C(OCCCCCCOC(=O)c1ccccc1)c1ccccc1", "outcome": "inactive"}
{"smiles": "O=C(O)c1ccccc1-n1cc(C(=O)O)c(=O)c2cc(Nc3c(F)cc(F)cc3Cl)c(Cl)cc21", "outcome": "inactive"}
{"smiles": "CC[C@H](NC(=O)c1cc(F)ccc1NS(=O)(=O)c1cccc2cccnc12)c1ccccc1", "outcome": "inactive"}
{"smiles": "CN(C)C(=O)C1(N2CCCCC2)CCN(CC[C@@]2(c3ccc(Cl)c(Cl)c3)CN(C(=O)c3ccccc3)CCO2)CC1", "AC50": "88.3 µM (active)"}
{"smiles": "CC(C)(c1cc(Br)c(O)c(Br)c1)c1cc(Br)c(O)c(Br)c1", "outcome": "inactive"}
{"smiles": "Cc1cc2c(cc1C(F)(F)F)N(C(=O)Nc1ccc(Oc3cccnc3C)nc1)CC2", "outcome": "inactive"}
{"smiles": "CCCCOC(=O)CC(CC(=O)OCCCC)(OC(C)=O)C(=O)OCCCC", "outcome": "inactive"}
{"smiles": "COCC(C)OCC(C)OCC(C)O", "note": "(stereo not given)", "outcome": "inactive"}
{"smiles": "CC(C)(O)c1ccc(CNC(=O)c2cccnc2Oc2ccc3nonc3c2)cc1", "outcome": "inactive"}
{"smiles": "Cc1oc2c(NC(=O)c3c(Cl)cccc3Cl)cccc2c1C(C)(C)O", "AC50": "50 µM (active)"}
{"smiles": "OCCO", "outcome": "inactive"}
{"smiles": "O=C(O)c1ccccc1C(=O)OCc1ccccc1", "outcome": "inactive"}
